# Screening data deposited in PubChem by National Center for Advancing Translational Sciences (NCATS).
# Only some compounds are listed: those with a hit (about 22% of all), similar ones and a draw of the others.
# Pf growth 96h = P. falciparum growth inhibition at 96 hour, primary screen for plastid delayed-death inhibitors | P. falciparum luciferase reporter growth, 96 h | Potency, µM (highest dose often 28.7 µM), for the others: top-dose activity change, negative = inhibition, hits mostly inhibitors | 6.9% of 320,000 active; further: potency means the concentration at half of the fitted maximal effect; on the % scale 0 is the no-effect control and ±100 the full control effect
#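 96 h incubation, 37 C, 5% CO2, of luciferase-reporter P. falciparum-infected RBCs (2% hematocrit, 0.05% parasitemia final) with test compounds; endpoint luminescence.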
# Pf growth 48h = P. falciparum growth inhibition at 48 hours (one generation). Potency, µM (top dose mostly 28.7 µM), without a hit: at the highest dose activity change, negative = inhibition, hits mostly inhibitors. AID 504832. P. falciparum luciferase growth in erythrocytes, 48 h. 5.9% of 310,000 active; further: potency means the concentration at half of the fitted maximal effect; on the % scale 0 is the no-effect control and ±100 the full control effect
#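 Erythrocytes infected with P. falciparum carrying an integrated firefly luciferase reporter (2% hematocrit, 0.1% parasitemia final) were exposed to compounds in RPMI 1640 with 0.5% Albumax at 37 C, 5% CO2. Growth inhibition was scored as reduced luminescence.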
# LmPK inh = LmPK (Leishmania mexicana) enzyme inhibition; purified LmPK, Kinase-Glo ATP luminescence, 1 h; Potency, µM (highest dose often 57.5 µM), without a hit: top-dose activity change, negative = inhibition, usual class: inhibitors; 0.37% of 290,000 active; AID 1721; further: potency means the concentration at half of the fitted maximal effect; on the % scale 0 is the no-effect control and ±100 the full control effect
# Target sequence (Q27686 whole entry, looked up): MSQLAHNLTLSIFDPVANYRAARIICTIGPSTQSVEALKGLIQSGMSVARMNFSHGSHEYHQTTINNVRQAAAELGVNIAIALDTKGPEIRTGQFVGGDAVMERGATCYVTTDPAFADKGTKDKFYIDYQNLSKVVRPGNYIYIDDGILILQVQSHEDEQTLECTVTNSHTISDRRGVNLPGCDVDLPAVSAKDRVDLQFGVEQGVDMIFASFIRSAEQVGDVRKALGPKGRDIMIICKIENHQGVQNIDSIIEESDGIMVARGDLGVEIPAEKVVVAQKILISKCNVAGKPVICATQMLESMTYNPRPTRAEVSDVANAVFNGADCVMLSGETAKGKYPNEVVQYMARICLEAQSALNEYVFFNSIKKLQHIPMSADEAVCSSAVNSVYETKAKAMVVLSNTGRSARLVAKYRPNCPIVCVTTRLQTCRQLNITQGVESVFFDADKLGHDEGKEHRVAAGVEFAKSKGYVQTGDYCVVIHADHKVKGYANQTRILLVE
#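 Purified LmPK (0.1 nM) with 0.5 mM PEP and 0.1 mM ADP in imidazole buffer pH 7.2 with MgCl2/KCl, 1 h at room temperature. ATP formed was read by luciferase luminescence and normalized to no-enzyme and uninhibited controls.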
# Cycloheximide cs = counter-screen for Shiga toxin inhibitors: cycloheximide protein synthesis inhibition. cell reporter, cycloheximide protein synthesis inhibition counterscreen. 12% of 300,000 active. max response, %; in the data active means max response mostly above about 13%, no sharp cut-off; inactive means mostly below about 14%; further: read at 38.3 µM for the half of the compounds with a filed dose; 0% is about no effect
# Shiga toxin inh = inhibitors of Shiga toxin in Vero cells; 9.2% of 290,000 active; inhibition, % at 38.7 µM; Vero cells, Shiga toxin protein synthesis inhibition reporter; AID 2315; in the data active means inhibition mostly above about 28%, no sharp cut-off; inactive means mostly below about 43%; further: 0% is about no effect
# Numbers without * were called inactive; ? = inconclusive; . = no result given; [ ] = dose if it differs, or a comment. Unless noted, the call rests on the fitted dose curve; in most records, active means well fitted inhibition curve with a large enough effect; inconclusive means small, poorly fitted or top-dose-only effect, or another doubt; inactive means no such curve, though single readings can be large or run the other way.
SMILES,Pf growth 96h,Pf growth 48h,LmPK inh,Cycloheximide cs,Shiga toxin inh
COCCCNC(=O)c1ccc(N2CCCC2)c(NS(=O)(=O)c2ccc(C)cc2)c1,10%,?,0%,11,44
C#CCOCCOCCOCCNc1nc(N2CCOCC2)nc(N2CCN(C(=O)CCCCCCCCCCNC(=O)[C@@H](CCSC)n3cc(CCO)nn3)CC2)n1,?,0.66µM*,.,.,.
CN1CCc2c(sc(/N=C/c3c[nH]c4ccccc34)c2C(N)=O)C1,3.7µM*,4.1µM*,0%,12,16
CCN1C(=O)N(S(=O)(=O)C(F)(F)F)[C@@H](c2ccccc2)C(C(=O)OC)=C1C,?,?,0%[11.5 µM],0,12
O=C(c1cc(-c2ccc(Cl)cc2)nc2ccccc12)N1CCOCC1,-14%,?,.,.,.
N#CCSc1ncccc1-c1nc2ccccc2[nH]1,-22%,?,0%,17,30*
CC1CCN(c2nc(-c3cccnc3)nc3scc(-c4ccccc4)c23)CC1,?,-4%,3%,-3,12
COc1ccc(C2N=C(c3ccccc3)NO2)cc1OC (configuration not stated),248%,189%,2%,22*,87*
Cc1ccc(O)c(C(=O)CC(=O)c2ccc(Cl)cc2)c1,?,?,6%,38*,96*
CCc1ccc(C2=NN(CCC(=O)NC3CCCCCC3)C(=O)CC2)cc1,10µM*,?,0%,-2,-6
NS(=O)(=O)c1ccc(N=Nc2c(O)c(C(=O)O)cc3ccccc23)cc1,10µM*,?,-8%,4,7
Cc1cc(OC(=O)c2cccs2)c2c3c(c(=O)oc2c1)CCCC3,54%,5.9µM*,3%,-3,-14
CN(C)CCCNc1cc(O)c2ncccc2c1,4.7µM*,4.1µM*,.,.,.
O=C1C(=O)N(CC2CCCO2)C(c2ccccc2[N+](=O)[O-])/C1=C(/O)c1ccccc1 (configuration not stated),3%,-8%,0%,2,20
CNC(=S)N(Cc1cccs1)Cc1cc2cc(OC)ccc2[nH]c1=O,7.4µM*,?,1%,0,-15
C[n+]1ccc(/C=C/c2c[nH]c3ccc(F)cc23)cc1,?,0.37µM*,2%,-2,-4
COc1ccc(/C=N/Nc2ncnc3c2[nH]c2ccccc23)c(OC)c1OC,0%,-7%,1%,2,12
CCOC(=O)C1=C(COC(=O)Cc2ccc(Cl)cc2)NC(=O)NC1C (configuration not stated),-14%,-20%,.,.,.
Cc1cc(N2CCCCC2)nc2c(C)cccc12,0%,15%,-4%,1,2
c1cncc(-c2ccnc3ncnn23)c1,-12%,-9%,0%,-3,-2
COc1cccc(C(=O)NCc2ccc(-c3nc4ccccc4s3)cc2)c1,.,0%,4%,36*,70*
NC(=O)NS(=O)(=O)Oc1ccccc1,-1%,62%,5%,1,-9
Cc1ccnc(N2C(=O)CSC2c2ccc(Cl)cc2)c1 (configuration not stated),?,?,-1%,8,14
COc1ccc(OC)c(N/C(C)=C/C(=O)c2ccncc2)c1,173%,-17%,-7%,-3,-11
COc1ccc(CCC(=O)Nc2ccc(C)c([N+](=O)[O-])c2)cc1,-9%,-22%,3%,4,19
SMILES,Pf growth 96h,Pf growth 48h,LmPK inh,Cycloheximide cs,Shiga toxin inh
CC(C)Cc1nc(SCC(=O)N2CCCC2)c2c(=O)n(C)c(=O)n(C)c2n1,45%,0%,-6%,-1,-3
C=C1C[C@]2(O)[C@@]3(C)CCC(=O)C(C)(C)C3=C(O)C(=O)[C@@]2(C)[C@@H]2C(=O)O[C@@](C)(C(=O)OC)C(=O)[C@@]12C,-16%,17%,8%,26*,64*
Cc1ccc(NC(=O)Nc2cc(S(C)(=O)=O)ccc2Cl)cc1,151%,91%,-1%,36*,78*
COC(=O)CN1C(=S)N(c2ccc(OC)cc2)C(=O)/C1=C/c1ccc(N2CCOCC2)cc1,-1%,?,-2%,1,16
COc1ccc(N=C2SC(CC(=O)Nc3ccccc3)C(=O)N2Cc2ccco2)cc1 (configuration not stated),?,?,-3%,9,39*
CCN(CC)C(=O)c1sc(NC(=O)c2ccc(OC)c([N+](=O)[O-])c2)c(C#N)c1C,-2%,-14%,2%,-3,-13
C(=N\Nc1nc2ccccc2s1)/c1ccc2c(c1)OCO2,?,281%,-8%,72*,90*
CCOc1ccc(-c2c(C(=O)N/N=C/c3c[nH]c4ccccc34)nnn2-c2nonc2N)cc1,-2%,6%,6%,8,-6
O=C(O)c1ccccc1-c1nc2ccccc2[nH]1,?,24%,-17%,1,39
O=C1NCCN/C1=C\C(=O)c1ccccc1,43%,.,-4%,33*,26
S=C(NCc1ccco1)NCC1CCCO1 (configuration not stated),-6%,11%,0%,-2,-14
Cc1cccc(/C=C2\Oc3cc(OS(C)(=O)=O)ccc3C2=O)c1,-27%,16%,0%,26*,36
Cc1ccccc1/C(N)=N/OC(=O)/C=C/c1ccccc1,.,-14%,-14%,44*,159*
Cc1occc1-c1nnc(SCC(=O)c2c(N)n(Cc3ccccc3)c(=O)n(C)c2=O)n1C,183%,?,0%,5,-14
Cc1cc(C(=O)N/N=C2\CC(=O)c3ccccc32)c(C)n1-c1ccccc1,?,-48%,-17%,35*,65*
O=c1c2cc(Cl)ccc2[nH]c(=S)n1Cc1ccco1,?,9%,2%,3,27
O=[N+]([O-])c1cc(-c2n(-c3ccccn3)c3ccccc3[n+]2-c2ccccn2)ccc1Cl,?,?,3%,-3,6
CN(C)/C=C/c1onc(-c2ccccc2Cl)c1C#N,32%,78%,-4%,42*,69*
O=C(Nc1c(C(=O)Nc2ccc3c(c2)OCCO3)cnn1-c1ccccc1Cl)c1ccco1,.,42%,-2%,77*,149*
COc1ccc(-c2nc(CC(=O)Nc3cccc(S(=O)(=O)NC4=NCCC4)c3)cs2)cc1,?,-13%,.,.,.
